# Records with an inconclusive call do not appear. Entries that show only a call come without a potency. Values without a mark were called inactive. Calls of active or inactive are those of the source. Calls follow the shape of the dose curve; as a rule, active = well fitted curve in the direction sought with a large enough effect in the repeat runs; inconclusive = weak or mixed curves; inactive = no such curve, though single readings can be large; an effect the other way counts as inactive or inconclusive.
# Legend:
# [1] = molecular target: Cytochrome P450 2C9 (Homo sapiens) (UniProt P11712); assay: Cytochrome P450 Family 2 Subfamily C Member 9 (CYP2C9) small molecule antagonists: luciferase reporter qHTS assay (AID 1671198); as to activity change, negative = inhibition: series mostly up to about 120 µM
# Sequence of Cytochrome P450 2C9 (Homo sapiens) (P11712 whole entry, looked up): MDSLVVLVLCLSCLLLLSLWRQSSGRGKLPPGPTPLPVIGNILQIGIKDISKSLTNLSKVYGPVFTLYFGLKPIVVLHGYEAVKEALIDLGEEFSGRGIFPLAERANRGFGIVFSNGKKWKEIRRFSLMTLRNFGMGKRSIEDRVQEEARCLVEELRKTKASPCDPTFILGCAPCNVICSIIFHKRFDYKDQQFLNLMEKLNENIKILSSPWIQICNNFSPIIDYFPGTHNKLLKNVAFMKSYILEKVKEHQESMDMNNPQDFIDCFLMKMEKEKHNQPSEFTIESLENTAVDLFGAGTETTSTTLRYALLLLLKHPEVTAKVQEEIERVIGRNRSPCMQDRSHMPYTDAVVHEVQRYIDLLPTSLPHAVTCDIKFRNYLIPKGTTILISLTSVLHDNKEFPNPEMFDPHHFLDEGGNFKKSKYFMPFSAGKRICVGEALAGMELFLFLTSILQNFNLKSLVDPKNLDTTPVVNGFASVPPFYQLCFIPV
# Method in brief: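 Enzyme-substrate mix preincubated with compound 10 min at room temperature; reaction started with NADPH regeneration solution, 1 h 37C. Luminescent luciferin product read after 20 min detection reagent.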
# [2] = molecular target: Voltage-gated inwardly rectifying potassium channel KCNH2 (Homo sapiens) (UniProt Q12809); assay: Human Ether-a-go-go-Related Gene (hERG) channel small molecule antagonists: fluorescence cell-based qHTS assay (AID 1671200); as to activity change, negative = inhibition: series mostly up to about 77 µM
# Sequence of Voltage-gated inwardly rectifying potassium channel KCNH2 (Homo sapiens) (Q12809 whole entry, looked up): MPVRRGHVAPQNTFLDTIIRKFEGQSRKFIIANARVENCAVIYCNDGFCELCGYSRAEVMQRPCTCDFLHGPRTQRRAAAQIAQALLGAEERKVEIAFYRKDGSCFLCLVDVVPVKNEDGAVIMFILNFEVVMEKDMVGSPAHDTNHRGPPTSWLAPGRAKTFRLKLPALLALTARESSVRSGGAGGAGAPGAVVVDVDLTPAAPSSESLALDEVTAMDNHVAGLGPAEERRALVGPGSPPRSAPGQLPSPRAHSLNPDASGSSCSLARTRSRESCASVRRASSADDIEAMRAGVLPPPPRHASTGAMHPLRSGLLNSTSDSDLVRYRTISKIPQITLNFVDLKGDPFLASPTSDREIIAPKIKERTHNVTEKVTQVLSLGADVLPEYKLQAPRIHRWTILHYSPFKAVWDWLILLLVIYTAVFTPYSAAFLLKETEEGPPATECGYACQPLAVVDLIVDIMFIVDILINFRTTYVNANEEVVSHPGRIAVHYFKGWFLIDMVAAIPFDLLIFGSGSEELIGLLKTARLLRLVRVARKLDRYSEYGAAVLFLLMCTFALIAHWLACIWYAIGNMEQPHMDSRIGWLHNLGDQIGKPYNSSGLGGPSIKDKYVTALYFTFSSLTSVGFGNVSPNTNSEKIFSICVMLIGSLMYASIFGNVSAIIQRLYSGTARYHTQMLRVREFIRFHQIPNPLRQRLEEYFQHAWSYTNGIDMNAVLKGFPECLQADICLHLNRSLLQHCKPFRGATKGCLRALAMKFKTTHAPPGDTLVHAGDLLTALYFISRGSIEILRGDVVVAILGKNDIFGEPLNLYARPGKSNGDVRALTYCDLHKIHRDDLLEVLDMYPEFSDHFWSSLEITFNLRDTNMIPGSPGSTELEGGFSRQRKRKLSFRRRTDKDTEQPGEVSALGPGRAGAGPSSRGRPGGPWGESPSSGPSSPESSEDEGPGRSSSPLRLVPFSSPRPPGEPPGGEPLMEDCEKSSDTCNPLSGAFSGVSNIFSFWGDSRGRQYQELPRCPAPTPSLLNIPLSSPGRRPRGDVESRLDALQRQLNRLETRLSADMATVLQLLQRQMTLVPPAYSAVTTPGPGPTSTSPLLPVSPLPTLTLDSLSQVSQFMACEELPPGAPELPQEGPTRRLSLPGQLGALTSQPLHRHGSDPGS
# Method in brief: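 Thallium flux as potassium surrogate: FluxOR II dye loaded 1 h at room temperature into hERG-expressing U2OS cells, then stimulus buffer added after 10 min. Kinetic 480 nm excitation/540 nm emission read, 2 min.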
# [3] = molecular target: Cytochrome P450 3A4 (Homo sapiens) (UniProt P08684); assay: Cytochrome P450 Family 3 Subfamily A Member 4 (CYP3A4) small molecule antagonists: luciferase reporter qHTS assay (AID 1671201); as to activity change, negative = inhibition: series mostly up to about 120 µM
# Sequence of Cytochrome P450 3A4 (Homo sapiens) (P08684 whole entry, looked up): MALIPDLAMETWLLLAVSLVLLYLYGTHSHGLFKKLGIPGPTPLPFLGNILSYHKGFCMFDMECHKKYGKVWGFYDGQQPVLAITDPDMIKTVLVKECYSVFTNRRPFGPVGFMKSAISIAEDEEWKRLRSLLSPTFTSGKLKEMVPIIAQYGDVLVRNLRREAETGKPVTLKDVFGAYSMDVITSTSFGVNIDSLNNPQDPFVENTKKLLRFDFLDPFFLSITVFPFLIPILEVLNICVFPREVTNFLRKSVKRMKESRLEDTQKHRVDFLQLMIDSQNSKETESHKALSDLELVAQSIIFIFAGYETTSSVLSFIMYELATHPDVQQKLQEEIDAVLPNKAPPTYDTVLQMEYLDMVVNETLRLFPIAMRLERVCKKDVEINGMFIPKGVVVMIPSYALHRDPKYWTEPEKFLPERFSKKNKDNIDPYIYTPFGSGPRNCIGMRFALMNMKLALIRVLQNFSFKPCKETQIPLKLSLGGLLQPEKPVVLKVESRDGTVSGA
# Method in brief: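 Recombinant human CYP3A4 converts a proluciferin substrate to luciferin over 1 h at room temperature after NADPH regeneration solution is added (compound preincubated 10 min); detection reagent stops reaction, luminescence read 20 min later as relative units.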
# [4] = molecular target: Cytochrome P450 1A2 (Homo sapiens) (UniProt P05177); assay: Cytochrome P450 Family 1 Subfamily A Member 2 (CYP1A2) small molecule antagonists: luciferase reporter qHTS assay (AID 1671199); as to activity change, negative = inhibition: series mostly up to about 120 µM
# Sequence of Cytochrome P450 1A2 (Homo sapiens) (P05177 whole entry, looked up): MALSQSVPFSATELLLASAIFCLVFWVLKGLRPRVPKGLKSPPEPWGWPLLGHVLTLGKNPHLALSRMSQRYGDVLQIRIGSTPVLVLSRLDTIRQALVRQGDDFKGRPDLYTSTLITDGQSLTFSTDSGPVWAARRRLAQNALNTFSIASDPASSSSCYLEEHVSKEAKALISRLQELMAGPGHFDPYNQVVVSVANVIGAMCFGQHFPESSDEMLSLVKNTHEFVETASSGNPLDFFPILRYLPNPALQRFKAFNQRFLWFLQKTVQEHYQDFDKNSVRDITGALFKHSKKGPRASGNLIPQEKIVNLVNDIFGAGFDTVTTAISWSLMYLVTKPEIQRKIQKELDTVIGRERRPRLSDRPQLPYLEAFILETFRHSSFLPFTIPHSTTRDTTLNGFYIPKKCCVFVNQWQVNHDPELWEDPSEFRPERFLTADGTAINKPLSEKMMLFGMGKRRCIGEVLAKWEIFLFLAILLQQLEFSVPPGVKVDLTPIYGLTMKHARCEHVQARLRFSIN
# Method in brief: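 Luminescence from luciferin formed by CYP1A2 from a proluciferin substrate, read 20 min after detection reagent. Compound was pre-incubated 10 min with enzyme-substrate, and reaction started with NADPH regeneration solution for 1 h at room temperature; furafylline control.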
# Also: nearly all actives have a fitted effect of over 50% in size.
# Potency is read from the fitted curve at half-maximal effect.
smiles,measurement,setting,value
C#C[C@]1(O)CC[C@H]2[C@@H]3CCc4cc(OC5CCCC5)ccc4[C@H]3CC[C@@]21C,Potency,[1],19.5 µM (active)
same,Potency,[2],inactive
O=C1C(O)=C(O)C(=O)C(O)=C1O,Potency,[1],inactive
same,Potency,[2],inactive
CCCn1cnc2c1c(=O)n(CCCCC(C)=O)c(=O)n2C,Potency,[1],inactive
same,Potency,[2],inactive
same,Potency,[3],inactive
CCCCCCCCCCCCCCCCOS(=O)(=O)O,Potency,[4],inactive
same,Potency,[2],inactive
CN(C)c1ccc(/C=C/c2ccc([N+](=O)[O-])cc2)cc1,"activity change, negative = inhibition",[1],-1.18% [at 10.5 µM]
same,"activity change, negative = inhibition",[2],3.51% [at 6.97 µM]
same,"activity change, negative = inhibition",[3],3.87% [at 10.5 µM]
COS(=O)(=O)C(F)(F)F,Potency,[1],inactive
same,Potency,[2],inactive
same,Potency,[3],inactive
O=S(c1cc(Cl)cc(Cl)c1O)c1cc(Cl)cc(Cl)c1O,Potency,[1],17.4 µM (active)
same,Potency,[2],inactive
same,Potency,[3],inactive
CCN(CC)CCNC(=O)c1cc(Br)c(N)cc1OC,Potency,[1],inactive
same,Potency,[3],inactive
CCCCC/C=C\C/C=C\CCCCCCCC(=O)NC(C)c1ccccc1 (stereo not drawn),Potency,[4],inactive
CC(C)(C)Cl,Potency,[4],inactive
same,Potency,[2],inactive
O=C(O)c1nc(Cl)c(Cl)c(Cl)c1Cl,Potency,[1],39.9 µM (active)
same,Potency,[2],inactive
same,Potency,[3],inactive
O=C1c2ccccc2S(=O)(=O)N1CCCCN1CCN(c2ncccn2)CC1,Potency,[4],inactive
Cc1cccc(C)c1OCC(=O)N[C@@H](Cc1ccccc1)[C@@H](O)C[C@H](Cc1ccccc1)NC(=O)[C@H](C(C)C)N1CCCNC1=O,Potency,[4],inactive
CC(CC=O)c1ccccc1 (stereo not drawn),Potency,[1],31.7 µM (active)
same,Potency,[2],inactive
same,Potency,[3],20 µM (active)
CN(C)CCN(Cc1ccccc1)c1ccccn1,Potency,[1],inactive
same,Potency,[2],9.52 µM (active)
same,Potency,[3],inactive
C=CC(=O)OCCOCCOCCOCCOC(=O)C=C,Potency,[1],inactive
same,Potency,[2],inactive
Cc1ncc(CO)c(C=O)c1O,Potency,[1],inactive
same,Potency,[2],inactive
same,Potency,[3],inactive
C=CC(=O)OCCOCCOC(=O)C=C,Potency,[1],inactive
same,Potency,[2],inactive
same,Potency,[3],inactive
COc1ccnc(CS(=O)c2nc3ccc(OC(F)F)cc3[nH]2)c1OC (stereo not drawn),Potency,[4],17.4 µM (active)
CN(C)C(=O)NC1(c2ccccc2)CCN(CC[C@@]2(c3ccc(F)c(F)c3)CN(C(=O)c3ccccc3)CCO2)CC1,Potency,[4],inactive
CCCCCCCCCOS(=O)(=O)O,Potency,[1],22.4 µM (active)
same,Potency,[2],inactive
same,Potency,[3],inactive
CCCCCCCN,Potency,[1],inactive
same,Potency,[3],inactive
O=C(O)c1ccco1,Potency,[1],inactive
same,Potency,[2],inactive
same,Potency,[3],inactive
O=C(NCC1CN(c2ccc(N3CCOCC3=O)cc2)C(=O)O1)c1ccc(Cl)s1 (stereo not drawn),Potency,[1],9.77 µM (active)
same,Potency,[3],inactive
COCC(C)OC(C)=O (stereo not drawn),Potency,[1],inactive
same,Potency,[2],inactive
same,Potency,[3],inactive
CCCCCCc1ccc(-c2ccc(C#N)cc2)cc1,Potency,[4],31.2 µM (active)
COc1cccc(N(C)C(=S)Oc2ccc3c(c2)CCCC3)n1,Potency,[4],24.5 µM (active)
same,Potency,[2],inactive
C=C1[C@H]2CC[C@@H]3[C@H]2C(C)(C)CCC[C@]13C,Potency,[1],inactive
same,Potency,[2],inactive
same,Potency,[3],inactive
CCCCCCCCCCCCN1CCCCCC1=O,Potency,[1],31.7 µM (active)
same,Potency,[2],inactive
same,Potency,[3],inactive
Nc1ccccc1S(=O)(=O)c1ccccc1,Potency,[1],inactive
same,Potency,[2],inactive
CC(C)Cc1ccc(C(C)C(=O)OCc2ccccn2)cc1 (stereo not drawn),Potency,[4],32.3 µM (active)
COc1cc2nc(N3CCN(C(=O)C4COc5ccccc5O4)CC3)nc(N)c2cc1OC (stereo not drawn),Potency,[4],inactive
CCCCOC(=O)CCCCCCCC(=O)OCCCC,Potency,[1],44.8 µM (active)
same,Potency,[2],inactive
same,Potency,[3],inactive
